According to PubChem BioAssay:
Calls of active or inactive are those of the source.

Key:
[1] = small molecules captured by biotinylated probe aFSTL3 – biochemical, small-molecule microarray, fluorescence 635/667, stem cell growth factor project, primary screen (AID 1064); conditions: higher = more signal;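 note: measures binding of the biotinylated anti-FSTL3 antibody to printed compounds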
[2] = binders from COS7 lysate, DM2A8 probe, primary screen, torsin A project, cell lysate, small-molecule microarray, fluorescence 635/667 (AID 1065); conditions: higher = more signal, COS7 lysate expressing mutant human TOR1A
[3] = small molecules captured by biotinylated probe aFGF2 – biochemical, small-molecule microarray, fluorescence 635/667, stem cell growth factor project, primary screen (AID 1067); conditions: higher = more signal;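 note: measures binding of biotinylated aFGF2 protein to printed compounds on slides; z-score merges feature fluorescence and signal-to-noise across triplicate slides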
[4] = small molecules captured by biotinylated probe aFGF10 – biochemical, small-molecule microarray, fluorescence 635/667, stem cell growth factor project, primary screen (AID 1071); conditions: higher = more signal;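 note: score merges 667 nm spot intensity and signal to noise from triplicate slides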
[5] = target: Neurogenic locus notch homolog protein 2 (Homo sapiens) (UniProt Q04721); experiment: small molecules binding Notch2 protein – biochemical, small-molecule microarray, 635 nm fluorescence, stem cell growth factors, primary screen (AID 1073); conditions: higher = more signal
[6] = target: Pro-neuregulin-1, membrane-bound isoform (Homo sapiens) (UniProt Q02297); experiment: small molecules binding neuregulin-1 protein – biochemical, small-molecule microarray, fluorescence 635/667, psychiatric disease protein project, primary screen (AID 1075); conditions: NRG1 binding, 635 nm fluorescence, higher = more signal;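 note: score combines 667 nm spot fluorescence with signal to noise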
[7] = tested on: Neuregulin-1 EGF-like domain; experiment: small molecules binding NRG1 EGF domain – biochemical, small-molecule microarray, 635 nm fluorescence, primary screen (AID 1081); conditions: higher = more signal;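 note: binding of the protein to compounds printed on small-molecule microarray slides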
[8] = FRG1 expression reporter modulators in myotubes – cell-based, C2C12 myotubes, firefly/Renilla luciferase, luminescence, FRG1 inhibition for FSHD, primary screen (AID 1084); conditions: FRG1 promoter luciferase, higher = more signal, called active from +8 up or from −8 down
[9] = small molecules captured by biotinylated probe aFST – biochemical, small-molecule microarray, fluorescence 635/667, stem cell growth factor project, primary screen (AID 1086); conditions: higher = more signal;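 note: score merges 667 nm fluorescence with signal-to-noise of each printed compound spot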
[10] = binders of probe aHhip on microarray, primary screen, stem cell growth factor project, biochemical, small-molecule microarray, fluorescence 635/667 (AID 1087); conditions: higher = more signal;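 note: score merges spot fluorescence at 667nm with spot signal to noise ratio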
[11] = tested on: PRMT1 (protein arginine N-methyltransferase 1); experiment: small molecules binding arginine methyltransferase PRMT1 – biochemical, small-molecule microarray, 635 nm fluorescence, primary screen (AID 1088); conditions: higher = more signal;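 note: binding of Prmt1 protein to compounds spotted on small-molecule microarray slides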
[12] = growth effects on S. cerevisiae YJM789 – YJM789 clinical isolate, OD600, 24 h, basal, primary screen (AID 1089); conditions: higher = more signal, called active from +8 up or from −8 down;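 note: growth of clinical yeast isolate S. cerevisiae YJM 789 seeded 1000 cells per well; test concentration not given here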
[13] = S. pombe growth modifiers, basal conditions – strain 972, OD600, 24 h, no modulator, primary screen (AID 1090);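 note: basal condition with compound alone and no growth modifier present; test concentration not given here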; conditions: S. pombe 972 growth, higher = more signal, called active from +8 up or from −8 down
[14] = budding yeast growth modifiers under rapamycin – strain BY4716, OD600, 96 h, primary screen (AID 1091); note: test concentration not given here; conditions: S. cerevisiae BY4716 + rapamycin, higher = more signal, called active from +8 up or from −8 down
[15] = target: Torsin-1A-interacting protein 2 (Homo sapiens) (UniProt Q8NFQ8); experiment: small molecules binding lysate-expressed LULL1 – cell lysate, human LULL1 lysate, 635/667 nm fluorescence, primary screen (AID 1092); conditions: small-molecule microarray, hLULL1 lysate binding, 635 nm fluorescence; higher = more signal;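 note: probe is lysate of COS7 cells overexpressing human LULL1; score merges per-feature 667 nm fluorescence with signal-to-noise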
[16] = optical density change of DRC41 E. coli – strain DRC41, OD650, 24 h, E. coli filamentation project, primary screen (AID 1093);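 note: MC1000 strain lacking acrAB efflux and sulA so SOS filamentation is blocked; test concentration not given here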; conditions: E. coli DRC41 growth, higher = more signal, called active from +8 up or from −8 down
[17] = probe aLefty2 binding to arrayed compounds – biochemical, biotinylated probe, 635/667 nm fluorescence, primary screen (AID 1094); conditions: small-molecule microarray, higher = more signal;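 note: score merges spot fluorescence near 667 nm with spot signal-to-noise ratio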
[18] = tested on: Noggin (protein binding on small-molecule microarray); experiment: small molecules binding Noggin protein – biochemical, 635/667 nm fluorescence, primary screen (AID 1095); conditions: 635 nm fluorescence, higher = more signal;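 note: score merges 667 nm feature fluorescence with signal to noise over triplicate slides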
[19] = target: Neurogenic locus notch homolog protein 3 (Homo sapiens) (UniProt Q9UM47); experiment: small molecules binding NOTCH3 protein – biochemical, 635/667 nm fluorescence, primary screen (AID 1096); conditions: small-molecule microarray, 635 nm fluorescence, higher = more signal
[20] = probe aEGFR binding to arrayed compounds – biochemical, biotinylated probe, 635/667 nm fluorescence, primary screen (AID 1097); conditions: small-molecule microarray, higher = more signal;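 note: probe is a biotinylated anti-EGFR antibody binding compounds printed on slides; score combines fluorescence near 667 nm and signal to noise of each spot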

Chain of Pro-neuregulin-1, membrane-bound isoform (Homo sapiens) (Q02297 whole entry, looked up, the tested form may be a part, canonical isoform): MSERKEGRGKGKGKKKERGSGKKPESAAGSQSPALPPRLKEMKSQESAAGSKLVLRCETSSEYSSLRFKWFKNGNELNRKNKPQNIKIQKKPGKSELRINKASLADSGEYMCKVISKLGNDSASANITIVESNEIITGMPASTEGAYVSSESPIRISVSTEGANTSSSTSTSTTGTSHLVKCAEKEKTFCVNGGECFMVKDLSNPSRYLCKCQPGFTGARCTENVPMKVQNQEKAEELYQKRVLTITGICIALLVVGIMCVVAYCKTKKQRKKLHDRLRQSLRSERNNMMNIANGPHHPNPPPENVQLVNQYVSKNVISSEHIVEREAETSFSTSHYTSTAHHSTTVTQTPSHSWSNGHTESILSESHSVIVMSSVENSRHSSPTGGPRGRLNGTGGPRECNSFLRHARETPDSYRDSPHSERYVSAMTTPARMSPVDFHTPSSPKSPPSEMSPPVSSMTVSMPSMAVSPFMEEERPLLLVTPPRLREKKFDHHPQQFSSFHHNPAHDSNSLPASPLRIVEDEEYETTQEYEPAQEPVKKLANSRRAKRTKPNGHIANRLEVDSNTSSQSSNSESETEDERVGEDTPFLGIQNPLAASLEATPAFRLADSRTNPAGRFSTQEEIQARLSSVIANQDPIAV
Chain of Torsin-1A-interacting protein 2 (Homo sapiens) (Q8NFQ8 whole entry, looked up): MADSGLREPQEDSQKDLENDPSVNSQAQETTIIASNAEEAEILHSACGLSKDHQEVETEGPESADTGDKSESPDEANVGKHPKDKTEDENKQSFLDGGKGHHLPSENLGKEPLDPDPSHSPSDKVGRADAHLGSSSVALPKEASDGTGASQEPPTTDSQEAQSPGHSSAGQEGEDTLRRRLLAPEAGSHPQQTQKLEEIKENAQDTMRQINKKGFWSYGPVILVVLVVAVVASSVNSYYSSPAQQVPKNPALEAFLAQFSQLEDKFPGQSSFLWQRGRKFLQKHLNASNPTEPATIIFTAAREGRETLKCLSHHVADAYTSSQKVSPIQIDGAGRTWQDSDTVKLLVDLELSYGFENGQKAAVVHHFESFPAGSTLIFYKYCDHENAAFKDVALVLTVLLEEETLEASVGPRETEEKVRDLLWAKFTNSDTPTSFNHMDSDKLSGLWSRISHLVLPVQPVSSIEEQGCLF
Chain of Neurogenic locus notch homolog protein 2 (Homo sapiens) (Q04721 whole entry, looked up, canonical isoform): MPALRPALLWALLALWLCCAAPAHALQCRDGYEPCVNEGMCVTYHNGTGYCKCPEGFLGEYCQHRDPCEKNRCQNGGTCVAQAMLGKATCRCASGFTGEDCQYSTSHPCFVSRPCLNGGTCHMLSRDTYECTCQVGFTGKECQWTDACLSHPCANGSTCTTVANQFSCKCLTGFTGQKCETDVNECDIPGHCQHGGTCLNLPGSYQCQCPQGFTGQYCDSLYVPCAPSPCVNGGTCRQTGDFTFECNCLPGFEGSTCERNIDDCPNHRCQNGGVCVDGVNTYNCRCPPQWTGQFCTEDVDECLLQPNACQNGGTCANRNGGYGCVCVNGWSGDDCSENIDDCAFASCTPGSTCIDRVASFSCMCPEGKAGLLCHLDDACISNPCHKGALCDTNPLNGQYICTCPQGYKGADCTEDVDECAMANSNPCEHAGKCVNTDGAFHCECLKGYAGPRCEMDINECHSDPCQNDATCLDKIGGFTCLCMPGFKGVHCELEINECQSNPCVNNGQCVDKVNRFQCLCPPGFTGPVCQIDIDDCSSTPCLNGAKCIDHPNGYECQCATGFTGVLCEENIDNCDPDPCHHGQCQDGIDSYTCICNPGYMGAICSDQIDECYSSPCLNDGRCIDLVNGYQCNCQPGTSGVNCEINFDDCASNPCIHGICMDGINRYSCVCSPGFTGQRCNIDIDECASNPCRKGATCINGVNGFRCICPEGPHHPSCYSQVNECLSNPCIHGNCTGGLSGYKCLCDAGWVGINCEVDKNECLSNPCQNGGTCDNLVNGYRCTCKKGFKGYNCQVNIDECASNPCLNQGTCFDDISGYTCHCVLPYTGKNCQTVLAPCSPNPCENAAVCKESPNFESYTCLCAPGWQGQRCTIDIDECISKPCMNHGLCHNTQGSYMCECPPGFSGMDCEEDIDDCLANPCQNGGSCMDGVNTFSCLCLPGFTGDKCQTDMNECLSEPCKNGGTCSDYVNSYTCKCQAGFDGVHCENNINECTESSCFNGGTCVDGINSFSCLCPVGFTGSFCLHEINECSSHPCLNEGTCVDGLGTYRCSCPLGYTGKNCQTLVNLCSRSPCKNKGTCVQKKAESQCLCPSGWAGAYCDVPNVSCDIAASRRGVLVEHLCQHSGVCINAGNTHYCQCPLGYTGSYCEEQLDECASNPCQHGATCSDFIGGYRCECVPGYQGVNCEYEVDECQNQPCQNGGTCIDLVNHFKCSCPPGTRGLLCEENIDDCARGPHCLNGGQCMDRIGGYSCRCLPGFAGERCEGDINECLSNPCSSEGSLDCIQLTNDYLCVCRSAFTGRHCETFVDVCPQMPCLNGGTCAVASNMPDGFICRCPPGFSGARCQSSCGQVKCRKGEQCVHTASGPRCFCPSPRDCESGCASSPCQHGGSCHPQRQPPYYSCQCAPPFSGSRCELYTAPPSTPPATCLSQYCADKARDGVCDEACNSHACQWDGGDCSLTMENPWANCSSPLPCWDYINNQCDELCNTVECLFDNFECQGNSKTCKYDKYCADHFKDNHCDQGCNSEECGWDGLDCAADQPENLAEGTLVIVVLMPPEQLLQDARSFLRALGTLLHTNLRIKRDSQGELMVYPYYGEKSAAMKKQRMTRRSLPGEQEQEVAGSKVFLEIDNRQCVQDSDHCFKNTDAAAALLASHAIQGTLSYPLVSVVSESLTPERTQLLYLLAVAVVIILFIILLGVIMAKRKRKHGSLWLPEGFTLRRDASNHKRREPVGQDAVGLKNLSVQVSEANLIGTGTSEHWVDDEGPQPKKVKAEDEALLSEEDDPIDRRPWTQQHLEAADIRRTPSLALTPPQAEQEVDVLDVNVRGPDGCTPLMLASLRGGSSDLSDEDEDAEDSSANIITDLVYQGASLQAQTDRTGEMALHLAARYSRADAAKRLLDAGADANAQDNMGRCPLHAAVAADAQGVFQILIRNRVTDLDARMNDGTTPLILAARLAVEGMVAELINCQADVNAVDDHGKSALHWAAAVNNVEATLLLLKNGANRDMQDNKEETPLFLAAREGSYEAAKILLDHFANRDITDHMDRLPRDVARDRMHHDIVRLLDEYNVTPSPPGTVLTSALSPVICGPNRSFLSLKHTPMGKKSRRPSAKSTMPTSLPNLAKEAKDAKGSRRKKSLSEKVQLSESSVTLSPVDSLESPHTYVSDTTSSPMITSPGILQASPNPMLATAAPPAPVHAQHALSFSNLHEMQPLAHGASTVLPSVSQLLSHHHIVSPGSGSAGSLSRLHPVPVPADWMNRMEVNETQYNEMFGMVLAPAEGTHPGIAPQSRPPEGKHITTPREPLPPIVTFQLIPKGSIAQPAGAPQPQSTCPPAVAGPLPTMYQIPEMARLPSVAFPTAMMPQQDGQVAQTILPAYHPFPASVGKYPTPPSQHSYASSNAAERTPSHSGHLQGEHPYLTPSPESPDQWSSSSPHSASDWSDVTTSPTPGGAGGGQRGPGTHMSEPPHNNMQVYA

| SMILES | composite z-score [1] | composite z-score [2] | composite z-score [3] | composite z-score [4] | composite z-score [5] | composite z-score [6] | composite z-score [7] | z-score [8] | composite z-score [9] | composite z-score [10] | composite z-score [11] | z-score [12] | z-score [13] | z-score [14] | composite z-score [15] | z-score [16] | composite z-score [17] | composite z-score [18] | composite z-score [19] | composite z-score [20] |
| --- | --- | --- | --- | --- | --- | --- | --- | --- | --- | --- | --- | --- | --- | --- | --- | --- | --- | --- | --- | --- |
| COc1ccc(C(O)C2C=CC3C(=O)N(C)C(=O)C3N2Nc2ccccc2)cc1OCc1ccccc1 (stereo not given) | 0.008 | 0.174 | 0.0258 | 0.386 | 1.28 | 1.94 | 1.31 | -1.1 (inactive) | 0.346 | 0.208 | 1.49 | -4.02 (inactive) | 1.11 (inactive) | 0.317 (inactive) | 3.41 | -1.2 (inactive) | 0.287 | 0.102 | 0.742 | 0.0099 |
| C=CCNC(=O)[C@@H]1[C@H]2C(=O)O[C@H](c3ccccc3)[C@H](c3ccccc3)N2[C@H](c2ccc(OCCO)cc2)[C@@]12C(=O)Nc1ccccc12 | 0.511 | 0.0949 | -0.116 | 0.405 | 0.117 | 1.51 | 1.23 | -1.05 (inactive) | 0.627 | -0.513 | 1.55 | -1.2 (inactive) | 0.406 (inactive) | 2.21 (inactive) | 2.46 | 0.462 (inactive) | -0.175 | 1.28 | 1.09 | -0.197 |
| C=CCOC(=O)[C@@H]1[C@H]2C(=O)O[C@H](c3ccccc3)[C@H](c3ccccc3)N2[C@H](c2ccc(OCCOC(=O)[C@@H]3C[C@@H]4C(=O)NCC(=O)N4[C@@H]3c3cccc(OCCO)c3)cc2)[C@@]12C(=O)Nc1ccc(I)cc12 | -0.112 | 0.948 | -0.119 | 0.818 | 1.18 | 1.29 | 1.35 | 0.536 (inactive) | 0.272 | -0.0391 | 1.53 | 0.895 (inactive) | 1.01 (inactive) | 2.19 (inactive) | 2.53 | -0.637 (inactive) | -0.0654 | 1.14 | 1.1 | 0.0618 |
| C=CCOC(=O)[C@H]1[C@@H]2C(=O)O[C@@H](c3ccccc3)[C@@H](c3ccccc3)N2[C@@H](c2ccc(OCCOC(=O)[C@@H]3C[C@@H]4C(=O)N5CCC[C@H]5C(=O)N4[C@@H]3c3ccc(O)cc3)cc2)[C@]12C(=O)Nc1ccccc12 | -0.212 | 0.434 | -0.108 | 0.282 | 0.356 | 0.771 | 1.28 | -0.105 (inactive) | 0.328 | -0.249 | 1.53 | 0.821 (inactive) | 1.64 (inactive) | 3.79 (inactive) | 2.63 | 0.621 (inactive) | -0.0984 | 1.15 | 0.799 | -0.096 |
| O=c1oc(-c2ccccc2)nc2cc(Br)ccc12 | -0.0862 | 0.0961 | -0.103 | 0.298 | 0.325 | -0.0187 | 0.52 | -0.409 (inactive) | 0.127 | -0.287 | 0.35 | 0.844 (inactive) | -1.43 (inactive) | -0.0605 (inactive) | 0.711 | 0.258 (inactive) | -0.0478 | 0.625 | 0.693 | -0.111 |
